Experimental data: PubChem BioAssay (NCI)
Compounds without any hit were thinned out: in the full panel of roughly 83,000, 20% have a hit.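 The test compound was applied at a single concentration to cells in 96-well plates for 48 hours, and percent growth was recorded.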 A number with no mark means an inactive call. Active and inactive are the calls of the source. How the source made its calls: active means growth percent below 10; inactive means the rest.

system: HL-60(TB) leukemia; experiment: NCI-60 one-dose screen, 48 h (100 = growth as untreated, 0 = no growth, -100 = all killed); conditions: 10 µM unless noted

Structure (SMILES)	growth
Cn1cc2c(c1)-c1nc(Nc3ccccc3)ncc1CC2	97.3%
C=C(C(=O)c1ccccc1)C(NC(C)(C)C)c1ccccc1 (stereo not given)	-14.7% (active)
COc1cccc(C=Nc2cc(C(C)C)c(O)cc2C)c1O	85.9%
CCOC(=O)c1cn2ncnc(Oc3ccc(NC(=O)NC4CC4)c(Cl)c3)c2c1C	83.5%
N#CSc1cc(S(N)(=O)=O)ccc1N	81.2%
C=C1C(=O)O[C@H]2[C@H]1CC/C(COC(=O)c1ccc3ccccc3c1)=C\CC[C@@]1(C)O[C@@H]21	-53.5% (active)
O=S(=O)(O)c1cc(O)c2c(N=Cc3ccccc3O)c(S(=O)(=O)O)ccc2c1	101%
c1cc(OCCCCCOc2cccc(-c3nc4ccccc4[nH]3)c2)cc(-c2nc3ccccc3[nH]2)c1	-32.2% (active)
O=C(/C=C/C12c3ccccc3C(c3ccccc31)C1C(=O)NC(=O)C12)c1ccc(I)cc1 (stereo not given)	6.86% (active)
Cc1cc(N)c2cc(NC(=O)/C=C\c3ccccc3Cl)ccc2n1	-29.3% (active)
Nc1cccc(S(=O)(=O)c2cccc(N)c2)c1	-10.6% (active)
COc1ccc(C2=CN3CC=CCC3CC2=O)cc1 (stereo not given)	110%
CC(=O)/C(C)=N\OC(=O)Nc1ccccc1	102%
CN(C)CCOc1nc2ccccc2c2c1-c1ccc(Cl)cc1C2=O	-27.2% (active)
COc1cc(-c2nc(-c3nc4ccccc4[nH]3)cc3c2[nH]c2ccccc23)cc(OC)c1OC	44.2%
NC(=O)c1ccccc1OCC(=O)Nc1ccc(Cl)c(Cl)c1	86.4%
Cc1ccc(C(=O)Nc2ccc(CN3CCN(C)CC3)c(C(F)(F)F)c2)cc1C#Cc1cncc2ncccc12	-65.1% (active)
COc1cccc(/C(C#N)=C/c2nc3c(N4CCOCC4)nc(Cl)nc3n2C)c1	-32% (active)
COc1ccc(N/C=C/C2=[N+](C)c3ccccc3C2(C)C)c(OC)c1	99.3%
CCCCCCn1c(-c2ccc(C(=O)O/N=C(\N)c3ccc4c(c3)OCO4)cc2)nc(-c2ccccc2)c1-c1ccccc1	-51.1% (active)

Structure (SMILES)	growth
CCN(Cc1ccccc1)c1ccc(C=O)cc1	85.2%
CCN1Cc2nc3sc(C)c(C)c3c(=O)n2C=C1C	1.07% (active)
C/C(=N\NC(=O)Cn1c(-c2ccc(S(C)(=O)=O)cc2)nc2cc(Cl)ccc21)c1ccc(Cl)cc1	88.2%
O=C1Cc2c([nH]c3ccc([N+](=O)[O-])cc23)-c2ccccc2N1	-33.8% (active)
COc1ccc([C@@H]2[C@@H](Cl)C(=O)N2c2cc(OC)c(OC)c(OC)c2)cc1C	-30.3% (active)
CCOc1ccncc1[N+](=O)[O-]	103%
O=S(=O)(NCCCNc1cc(-c2cn(-c3ccccc3)nc2-c2cccc(O)c2)ccn1)c1cccc2ccccc12	17.1%
N#Cc1c(-c2ccccc2)nc(SCC(O)CN2CCOCC2)nc1N1CCOCC1 (stereo not given)	72.2%
FC(F)(F)c1cccc(-n2nnc3cnc(Nc4ccc(N5CCCCC5)cc4)nc32)c1	103%
CCN(CC)c1ccc(CNc2cc(C)nc3ccc(OC)cc23)cc1	-56.3% (active)
CC(C)(C)n1cc(-c2ccnc(NCCCNS(=O)(=O)c3ccc(F)cc3)c2)c(-c2cccc(O)c2)n1	39.9%
Cc1ccc(S(=O)(=O)N2CCCC2CO)cc1 (stereo not given)	97.7%
COc1cc(-c2cc(-c3ccc(Nc4ncnc5cc(Cl)ccc45)cc3)nc(N3CCN(C)CC3)n2)cc(OC)c1OC	76.4%
O=C(CCl)Oc1ccc(-c2ccccc2)c(Br)c1	105%
CC/C(=C(/c1ccc(Cl)cc1)c1ccc(OCCN2CCCCC2)cc1)c1ccc(Cl)cc1	68.5%
Cc1ccc2c(c1)O/C(=C\c1ccc([N+](=O)[O-])o1)C2=O	17.2%
Cc1ccc(C(=O)N/N=C/c2cccc([N+](=O)[O-])c2)cn1	74%
CCCCOCC(=O)NC(NP(=O)(N(C)C)N(C)C)C(Cl)(Cl)Cl (stereo not given)	100%
CCOC(=O)Nc1nc2ccc(SCC(C)C)cc2s1	11.6%
O=C(CSc1nnc(-c2cccnc2SCc2ccccc2)o1)Nc1nc(Cl)cc(Cl)n1	98.3%
